Compounds with a hit are over-represented: about 3.3% of the library has one in this group of screens.
YjeE inh: displaces an ADP probe from E. coli YjeE (TsaE); P0AF67; purified YjeE enzyme, qHTS inhibition assay; Potency, µM; 71,000 compounds, 0.05% hits; AID 605
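Purified YjeE (10 uM) with BODIPY Texas Red-labeled ADP probe (2 uM); compounds pin-transferred, 15 min at room temperature. Binding inhibition read as decreased fluorescence polarization; ADP titration as control.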
BRCT inh red: BRCT-phosphoprotein interaction inhibition (red fluorophore). AID 892. Potency, µM (top dose mostly 76.9 µM), most hits filed as inhibitors. 75,000 compounds, 0.03% hits. BRCT-phosphopeptide binding, red fluorescence polarization. P38398
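Fluorescence polarization: 100 nM His-tagged BRCA1 BRCT with 100 nM TAMRA-labelled phospho-BACH1 decapeptide, phosphate buffer pH 7.3 with 150 mM NaCl, DTT, 0.01% Tween 20; 12 min RT. Binding inhibition seen as FP decrease.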
ALOX15 inhib: 15-hLO (ALOX15) enzyme inhibition; purified 15hLO-1, xylenol orange hydroperoxide absorbance; 74,000 compounds, 1.4% hits; Potency, µM (top dose mostly 57.1 µM), most hits filed as inhibitors; note: nearly all actives have a fitted effect of over 55% in size
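Readout: Fe(III)-xylenol orange absorbance, 573-to-405 nm ratio as reaction progress. Enzyme 40 nM purified human 15hLO-1, substrate 50 uM arachidonic acid, 6 min RT after 15 min compound preincubation; Hepes pH 7.5 buffer with Triton X-100.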
Pol III holo inh: inhibitors of bacterial DNA polymerase III holoenzyme; 71,000 compounds, 0.25% hits; Potency, µM (series often up to 57.1 µM); reconstituted DNA polymerase III holoenzyme replication, biochemical; AID 603
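Reconstituted *E. coli* holoenzyme (0.35 nM Pol III, 1 nM beta, 154 nM SSB, 2 nM primase) was preincubated with compound for 15 min at RT. Synthesis on 1.4 nM ssM13Gori ran 35 min, then was stopped with PicoGreen/EDTA and read as dsDNA fluorescence.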
Tau fil binding: binds recombinant human tau filaments | P10636 | recombinant tau filaments, thioflavin S fluorescence, 15 h; filaments grown with octadecylsulfate alongside compound | Potency, µM (series often up to 57.1 µM) | 71,000 compounds, 2% hits | AID 596;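 note: actives lower thioflavin S fluorescence by blocking filaments or displacing dye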
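Thioflavine S fluorescence (ex 450, em 510 nm) reports filaments formed from 1 uM human tau plus 30 uM ODS over 15 h at 37 C (10 mM HEPES pH 7.4, 100 mM NaCl, 5 mM DTT); compounds displacing dye or blocking filaments lower signal.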
BRCT PPI green: inhibitors of human BRCA1 BRCT-phosphoprotein interaction (green fluorophore) | Potency, µM (top dose mostly 76.9 µM), most hits filed as inhibitors | P38398 | AID 875 | 75,000 compounds, 0.05% hits | BRCA1 BRCT-phosphopeptide binding, green fluorescence polarization
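Fluorescence polarization: His-tagged BRCT (~35 kDa BRCA1 C-terminus, 250 nM) bound to 100 nM fluorescein-labeled phosphorylated 10-aa BACH1 peptide, pH 7.3 phosphate buffer with DTT and Tween 20. Compounds incubated 12 min at room temperature; inhibition read as lowered polarization.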
Large screens that a line does not name were inactive; ! = not active in a repeat. Calls come from the whole dose curve; as a rule, active = well fitted curve in the direction sought with a large enough effect; inconclusive = small, poorly fitted or top-dose-only effect, or another doubt; inactive = no such curve, though single readings can be large; an effect the other way counts as inactive or inconclusive.

Cc1nn2c(c1-c1ccccc1)NC1=C(C(=O)CCC1)C2c1cccnc1 (stereo unspecified)	none
COCCNc1ncnc2ccc(-c3ccccc3OC)cc12	none
CCn1c(SCc2ccc(C(=O)OC)o2)nc2sc3c(c2c1=O)CCCC3	none
CCCn1c(-c2ccc(F)cc2)nc2c(NCC(C)(C)CN(C)C)nc(C)nc21	ALOX15 inhib 13µM
COc1ccc(-c2nc3cnccn3c2Nc2ccc3c(c2)OCO3)cc1	none
CN1CCN(CCCN)CC1	none
CCc1cc(-c2[nH]ncc2-c2ccc3c(c2)OCO3)c(O)cc1O	ALOX15 inhib 25µM
OCC(CO)(CBr)CBr	none
COC(=O)c1[nH]c2ccc(C)cc2c1NC(=O)CN1CCc2cc(OC)c(OC)cc2C1	none
COc1ccc(OC)c2c(=S)c3ccccc3[nH]c12	ALOX15 inhib 10µM, Tau fil binding 13µM
c1ccc(OCc2nc(-c3ccccc3)no2)cc1	none
CN(C)c1ccc(CNC(=O)[C@@]2(C)C=C[C@@H](Cc3ccccc3)N2C)cc1	ALOX15 inhib inconclusive
CC(C)C=O	none
O=C(c1ccc2nc(-c3ccco3)c(-c3ccco3)nc2c1)N1CCN(c2ccccc2)CC1	ALOX15 inhib 3.2µM, Tau fil binding 1µM
CCOC(=O)N/N=C1/C[C@@H](O)[C@@H](O)[C@@H]2[C@H]3C(=O)N(c4ccc(F)cc4F)C(=O)[C@@H]3CC[C@H]12	none (no result: YjeE inh, Pol III holo inh, Tau fil binding)
CN(C)c1cccc(O)c1	Tau fil binding 32µM
N[C@@H](CC1=CS(=O)(=O)c2ccc(Cl)cc21)C(=O)O	none
NC(=O)c1cccc2c3c([nH]c12)CCCC3	ALOX15 inhib 3.2µM
Cc1noc(COc2ccc(OCc3nc(C)no3)cc2)n1	Tau fil binding 0.79µM
CC1=CC(=O)C2=C(C)CC[C@@H]3[C@H](OC(=O)[C@H]3C)[C@H]12	Tau fil binding inconclusive (no result: BRCT inh red, ALOX15 inhib, BRCT PPI green)
O=C(Nc1nc(-c2ccco2)c(-c2ccco2)s1)C1CC(=O)N(c2ccc3c(c2)OCCO3)C1 (stereo unspecified)	BRCT inh red inconclusive, ALOX15 inhib 2.5µM, Pol III holo inh 10µM, BRCT PPI green inconclusive
C[C@@H]1/C=C\CC(=O)OC[C@H](C)C(=O)N2CCC[C@@H]2C(=O)OC1	none (no result: YjeE inh, Pol III holo inh, Tau fil binding)
Cc1cc(NS(=O)(=O)c2ccc(NC(=O)Cc3cccs3)cc2)no1	none
CC(C)=CCC/C(C)=C/CO/N=C1/C[C@@H](O)[C@@H](O)[C@@H]2[C@@H]3C(=O)N(C4CCCCC4)C(=O)[C@H]3CC[C@H]12	none (no result: YjeE inh, Pol III holo inh, Tau fil binding)
C/C(CCN1CCCCc2nc(C)c(C)cc21)=N\O[C@@H](C)c1cc(-c2c(C)cc(C)cc2C)no1	none (no result: YjeE inh, Pol III holo inh, Tau fil binding)
CCOc1cccc(C=Nc2cc(C)cc(C)c2O)c1O	ALOX15 inhib 10µM, Tau fil binding inconclusive
N#Cc1c(N)nc2c(c1-c1ccco1)CCCCC2	none
Cc1cc2nn(-c3cccc4ccccc34)nc2cc1N	ALOX15 inhib inconclusive, Tau fil binding 7.9µM
N#CC1=C(N)C2=C(N3CCCCC3)CCCC2C1(C#N)C#N (stereo unspecified)	ALOX15 inhib 13µM
COCCNc1ncnc2ccc(-c3ccccc3C(F)(F)F)cc12	ALOX15 inhib 25µM
COC(=O)c1[nH]c2ccc(C)cc2c1NC(=O)Nc1ccccc1OC	ALOX15 inhib 25µM
CC(C)CC(=O)Nc1ccc(-c2cn3ccsc3n2)cc1	Tau fil binding 13µM
O=C(c1cc2nc(-c3ccco3)cc(C(F)(F)F)n2n1)N1CCCCCC1	ALOX15 inhib inconclusive, Tau fil binding 13µM
Nc1ccc2nn(-c3cccc4ccccc34)nc2c1	ALOX15 inhib inconclusive (no result: YjeE inh, Pol III holo inh, Tau fil binding)
O=C(Nc1cccnc1)c1cnc2ccccc2n1	none
COC(=O)c1c(C)n(-c2ccc(OC)cc2)c2ccc(O)cc12	ALOX15 inhib 7.9µM
COc1cc(NC(=O)C2CCCN2C(=O)C2CCC(C)CC2)cc(OC)c1OC (stereo unspecified)	none
COCC(=O)Nc1sc2c(c1C(=O)OC)CCC(C)C2 (stereo unspecified)	ALOX15 inhib 25µM
